Measured values taken from PMC7819943, “Rice protein-binding microarrays: a tool to detect cis-acting elements near promoter regions in rice”.
Over roughly 35,000 sequences, “fluorescence intensity (a.u.)” has its median near 10,000; the highest 2% begin near 52,000. The list comes from a sample in which the highest values are over-represented; it also holds similar and randomly drawn sequences.

These sequences were tested against T1, OsWOX13 (Oryza sativa, UniProt Q5QMM3 1-267) (assay: protein-binding microarray (RPBM); PBS, 2% BSA, 51.3 ng/ul salmon testes DNA, 50 uM zinc acetate, 200 nM TF, 25 C, 1 h; high values mean tight binding). Settings: protein: recombinant; tags: N-terminal polyhistidine and DsRed monomer fusion (pET32a); label: CyDye5-dUTP incorporated in the synthesized complementary strand; 3' TTTTT single-stranded linker to array surface; dsDNA, one strand shown.
T1 sequence: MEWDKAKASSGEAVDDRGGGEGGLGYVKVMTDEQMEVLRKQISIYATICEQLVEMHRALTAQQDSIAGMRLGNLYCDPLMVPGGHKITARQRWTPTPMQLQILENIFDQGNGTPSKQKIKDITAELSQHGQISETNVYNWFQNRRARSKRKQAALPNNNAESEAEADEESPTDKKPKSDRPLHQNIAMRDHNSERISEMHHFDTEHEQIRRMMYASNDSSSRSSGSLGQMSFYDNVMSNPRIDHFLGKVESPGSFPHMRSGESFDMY
Outline: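 Transcription factors were each fused at the N-terminus to a polyhistidine tag plus DsRed and expressed in E. coli BL21-CodonPlus before Ni–NTA purification. Binding to a double-stranded custom Agilent array was carried out with 200 nM protein at 25 °C for 1 h in PBS, 2% BSA, salmon testes DNA and 50 µM zinc acetate. The binding signal is per-feature fluorescence intensity, in arbitrary units, on an Axon 4000B scanner.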

Row | Sequence | binding signal
1 | ATTAACGACTTTTAATTTGAAACGGATTGAGTAGCTAGTTCGGAGTCACCTAGTGCAG | 16100 fluorescence intensity (a.u.)
2 | GGGGATTAATGGATTATAATGTGTCTTATAACTAAAAGGACGGAGTCACCTAGTGCAG | 15100 fluorescence intensity (a.u.)
3 | TTCCTTTGATTGATCATGAGGTGGGCTGGGGCTGAGATGGCGGAGTCACCTAGTGCAG | 59400 fluorescence intensity (a.u.)
4 | TTTTGTGATAGATTTTATATTAAATATATAGTTTTGTTTTCGGAGTCACCTAGTGCAG | 23400 fluorescence intensity (a.u.)
5 | TTGTTAATTACCTTGTTTAATTAATTTCGCTAGCTTAGATCGGAGTCACCTAGTGCAG | 44700 fluorescence intensity (a.u.)
6 | ACATTCCAAAATTTGACCAAATTTGTTCACTCGTTGACTGCGGAGTCACCTAGTGCAG | 3660 fluorescence intensity (a.u.)
7 | AAATCATTAATAGTGCGTGATTAATTGAGTATTAATTATTCGGAGTCACCTAGTGCAG | 8480 fluorescence intensity (a.u.)
8 | ATTGATTTACGGGATTGAAGTTAGTATAATTACATGTAAGCGGAGTCACCTAGTGCAG | 53600 fluorescence intensity (a.u.)
9 | GTGCTGTGATTGGCCGCGCGGGATTTCCTGGGCGGGCGGGCGGAGTCACCTAGTGCAG | 22600 fluorescence intensity (a.u.)
10 | TGCTTGTAATTTCTATAAAATTAGCAGTATTTTGATGCTACGGAGTCACCTAGTGCAG | 9240 fluorescence intensity (a.u.)
11 | ATAATAAATATATTTACATTTAGACCCTCGATGTGTCATCCGGAGTCACCTAGTGCAG | 3230 fluorescence intensity (a.u.)
12 | ATAATTTGCTAATACTTAATTAATCACGTGTTAATGGATCCGGAGTCACCTAGTGCAG | 36600 fluorescence intensity (a.u.)
13 | GGGTCAGGGTGGGCGTGGATTGATATTTTAATACGAATAACGGAGTCACCTAGTGCAG | 10800 fluorescence intensity (a.u.)
14 | TTTGATTTGATTTGATTTGATTGAATTAATTTGAGTCCGACGGAGTCACCTAGTGCAG | 65400 fluorescence intensity (a.u.)
15 | CACCATGATTGATTGCTCCATGCACACACATTGAGACACGCGGAGTCACCTAGTGCAG | 59700 fluorescence intensity (a.u.)
16 | AATTAATCAGCCAATCACAATCTCTCAAACTACACGGACTCGGAGTCACCTAGTGCAG | 35500 fluorescence intensity (a.u.)
17 | ATCGGAGACTGACTGAGTGAAGGTTGGTTGGTTCACACTTCGGAGTCACCTAGTGCAG | 4540 fluorescence intensity (a.u.)
18 | GCCCTACACAATTTAATTACGTTGACACTGGCCGGTCTTACGGAGTCACCTAGTGCAG | 7560 fluorescence intensity (a.u.)
19 | TAATAATTAGTGATTAATTATCCTGACCATTGATTCAACACGGAGTCACCTAGTGCAG | 48300 fluorescence intensity (a.u.)
20 | AGCAAAATTGATTGCTAATCTTCGGTGTCCAGCAGAGCCCCGGAGTCACCTAGTGCAG | 64900 fluorescence intensity (a.u.)
21 | AAAACAAATTTTATTATAAATATACGTTTAACTAACTTAGCGGAGTCACCTAGTGCAG | 6070 fluorescence intensity (a.u.)

Row | Sequence | binding signal
22 | ATAATTATTCTGTTAATTAATCAATTATTATCTGGGAATCCGGAGTCACCTAGTGCAG | 63600 fluorescence intensity (a.u.)
23 | TCACAAAATAATTAACTTTAAAATTAAATTTTAGCAGCAGCGGAGTCACCTAGTGCAG | 15100 fluorescence intensity (a.u.)
24 | ATTAAATTTTAAAATTTAATTTTAAATTGATTTTGATATTCGGAGTCACCTAGTGCAG | 42600 fluorescence intensity (a.u.)
25 | AAGTGATTGCCCTGGCTCAGAGTTGAGTAAACAATCAGGCCGGAGTCACCTAGTGCAG | 19900 fluorescence intensity (a.u.)
26 | TTGTTTGATTTGTTAGGGGTGGTAAGAGCAGCCTTGTATTCGGAGTCACCTAGTGCAG | 21000 fluorescence intensity (a.u.)
27 | ATTAATTGAGTTTTATTTTATTGTAAATTTGATTTAATAGCGGAGTCACCTAGTGCAG | 37200 fluorescence intensity (a.u.)
28 | TAGCTTAATTTGATTTCTATTTAAGACCTTGACATTAACGCGGAGTCACCTAGTGCAG | 24400 fluorescence intensity (a.u.)
29 | GAGTTATGATTTGTTACAATAATTGTAACTTATTGTAAAGCGGAGTCACCTAGTGCAG | 27900 fluorescence intensity (a.u.)
30 | TAGGAGATTATATTTAAATTAACTTTAAAGAGAAATCTTGCGGAGTCACCTAGTGCAG | 11600 fluorescence intensity (a.u.)
31 | TCTAAACTGATAATTGCAAATTGTAATTGATAGCATTGAGCGGAGTCACCTAGTGCAG | 63700 fluorescence intensity (a.u.)
32 | ATGATATAATTAATTAATTAGCGCGCGGTTCCACCTCCCGCGGAGTCACCTAGTGCAG | 60200 fluorescence intensity (a.u.)
33 | AATATTATTTATATGTAATTACATAAGTAATATGTAATTTCGGAGTCACCTAGTGCAG | 9490 fluorescence intensity (a.u.)
34 | CAAATTGAAGAGGATGCATGAATTGGATTTGCAGGAGAAGCGGAGTCACCTAGTGCAG | 5250 fluorescence intensity (a.u.)
35 | TGAATGATTGCTCTTGTGCTAAGAGAATAGACTTTATCCCCGGAGTCACCTAGTGCAG | 32000 fluorescence intensity (a.u.)
36 | GCAAATTGATAATTGAAACAGAATTCAGTCGTTTGTACAGCGGAGTCACCTAGTGCAG | 62700 fluorescence intensity (a.u.)
37 | TCTTGCCAACTGATTGATCGATCCTGGAAGCTTGCTGCTGCGGAGTCACCTAGTGCAG | 37900 fluorescence intensity (a.u.)
38 | CTATACAACAAATCATTAATTAGGCTCAAAAGAAAGAAAGCGGAGTCACCTAGTGCAG | 11100 fluorescence intensity (a.u.)
39 | TTAATTATTGTGAGTAATAGATTAACGACACACGTGTTGACGGAGTCACCTAGTGCAG | 23300 fluorescence intensity (a.u.)
40 | TGCATGAATTGATCAACAAGACAAAAGTTACAAAACATGTCGGAGTCACCTAGTGCAG | 4160 fluorescence intensity (a.u.)
41 | GCTAATTTGGGCACCATATTGGGCCTGATTTTGGTAAACACGGAGTCACCTAGTGCAG | 6980 fluorescence intensity (a.u.)
42 | TCCTAATTGTACAATTAATTAAATTAAGTACAGTCCTATGCGGAGTCACCTAGTGCAG | 53000 fluorescence intensity (a.u.)
